# Reference: the supplement of paper PMC3414501
# Where a name gives a salt, the structure may show the parent alone.
# Assays:
# [1] = tested on: S. cerevisiae SK1 pCDA2-eGFP (USY613), sporulating; assay: CDA2-GFP sporulation assay sensitivity score (z-score vs DMSO controls); higher = stronger inhibition of sporulation, active = hit call of the paper;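 also: active if sensitivity score above 5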
# [2] = tested on: S. cerevisiae NKY1551 his4x/his4B, sporulating; assay: HIS4 meiotic recombination assay sensitivity score (z-score vs DMSO controls); higher = stronger inhibition of sporulation/recombination, active = hit call of the paper;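 also: active if sensitivity score above 5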
# [3] = tested on: S. cerevisiae AD1-9 (efflux-pump deficient), vegetative growth in YPD; assay: growth sensitivity score (doubling time z-score vs DMSO controls); higher = slower growth, strongly negative scores also mark growth inhibition (complete suppression), active = hit call of the paper
# Outline: (§1)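 Yeast (Saccharomyces cerevisiae BY4741 and AD1-9) was grown in rich medium in microtiter plates from a starting OD600 of 0.065, with optical density read every 15 min over 24 hours. The growth sensitivity score was the difference between compound and solvent-only means, divided by the solvent-only standard deviation. Every experiment had eight solvent-only wells.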
# [4] = tested on: S. cerevisiae BY4741 (wild-type), vegetative growth in YPD; assay: as above
# Outline: as §1
Compound,CDA2-GFP sporulation assay sensitivity score [1],HIS4 meiotic recombination assay sensitivity score [2],growth sensitivity score [3],growth sensitivity score [4]
"CCCCN1CCCC1CNC(=O)c1cc(C#N)c2ccccc2c1OC (stereo unspecified) [Nafadotride] (stock concentration (mM, diluted 1:100): 10)",3.66 (inactive),-0.64 (inactive),-2.8,-0.11 (inactive)
"CO[C@H]1/C=C/O[C@@]2(C)Oc3c(C)c(O)c4c(O)c(c(/C=N/N5CCN(C6CCCC6)CC5)c(O)c4c3C2=O)NC(=O)/C(C)=C\C=C\[C@H](C)[C@H](O)[C@@H](C)[C@@H](O)[C@@H](C)[C@H](OC(C)=O)[C@@H]1C [Rifapentine] (stock concentration (mM, diluted 1:100): 10)",14.2 (inactive),-0.69 (inactive),-0.99 (inactive),0.15 (inactive)
"CC(C)C[C@H](NC(=O)[C@@H](COC(C)(C)C)NC(=O)[C@H](Cc1ccc(O)cc1)NC(=O)[C@H](CO)NC(=O)[C@H](Cc1c[nH]c2ccccc12)NC(=O)[C@H](Cc1cnc[nH]1)NC(=O)[C@@H]1CCC(=O)N1)C(=O)N[C@@H](CCCNC(=N)N)C(=O)N1CCC[C@H]1C(=O)NNC(N)=O [Goserelin acetate] (stock concentration (mM, diluted 1:100): 9.6)",0.53 (inactive),-1.25 (inactive),0.11 (inactive),-0.77 (inactive)
"C[C@H]1[C@H](OC(=O)CCC(=O)O)O[C@@H]2O[C@@]3(C)CC[C@H]4[C@H](C)CC[C@@H]1[C@@]24OO3 [Artesunate] (stock concentration (mM, diluted 1:100): 10)",0.74 (inactive),0.08 (inactive),23.2 (active),2.81 (active)
"CCOC(=O)[C@@]1(CCCCCCOc2ccc(Cl)cc2)CO1 [Etomoxir] (stock concentration (mM, diluted 1:100): 10)",5.49 (inactive),-1.14 (inactive),8.16 (active),1.54 (inactive)
"COc1cc(-c2ccc(=O)[nH]n2)ccc1OC(F)F [Zardaverine] (stock concentration (mM, diluted 1:100): 11.7)",1.43 (inactive),-0.18 (inactive),2.67 (active),1.71 (inactive)
"C[C@H]1COc2c(N3CCN(C)CC3)c(F)cc3c(=O)c(C(=O)O)cn1c23 [Levofloxacin] (stock concentration (mM, diluted 1:100): 10)",-0.01 (inactive),0.16 (inactive),,-0.66 (inactive)
"CC(=O)O[C@]1(C(C)=O)CC[C@H]2[C@@H]3C=C(C)C4=CC(=O)CC[C@]4(C)[C@H]3CC[C@@]21C [Megestrol acetate] (stock concentration (mM, diluted 1:100): 10)",0.75 (inactive),-2.67 (inactive),38.5 (active),1.27 (inactive)
"CCOc1cc(CC(=O)N[C@@H](CC(C)C)c2ccccc2N2CCCCC2)ccc1C(=O)O [Repaglinide] (stock concentration (mM, diluted 1:100): 10)",2 (inactive),0.84 (inactive),,2.53 (active)
"Cc1nc2ccccn2c(=O)c1CCN1CCC(C(=O)c2ccc(F)cc2)CC1 [Pirenperone] (stock concentration (mM, diluted 1:100): 10)",13.6 (active),2.21 (inactive),-0.84 (inactive),-0.59 (inactive)
"CCCc1c(OCCCCc2nnn[nH]2)ccc(C(C)=O)c1O (stock concentration (mM, diluted 1:100): 10)",-1.99 (inactive),-2.23 (inactive),5.49 (active),1.14 (inactive)
"C[C@H](N[C@@H](CCc1ccccc1)C(=O)O)C(=O)N1CCC[C@H]1C(=O)O [Enalaprilat] (stock concentration (mM, diluted 1:100): 10)",1.04 (inactive),-0.11 (inactive),-0.82 (inactive),0.34 (inactive)
"CNCCCCOc1ccccc1Cc1ccccc1 [Bifemelane] (stock concentration (mM, diluted 1:100): 10)",1.21 (inactive),9.23 (active),127 (active),3.54 (active)
"Cc1c(C(=O)NN2CCCCC2)nn(-c2ccc(Cl)cc2Cl)c1-c1ccc(I)cc1 (stock concentration (mM, diluted 1:100): 10)",-0.97 (inactive),1.13 (inactive),,-2.45
"CC1(C)S[C@@H]2[C@H](/N=C/N3CCCCCC3)C(=O)N2[C@H]1C(=O)O [Mecillinam] (stock concentration (mM, diluted 1:100): 10)",0.59 (inactive),-0.86 (inactive),-0.02 (inactive),1.05 (inactive)
"C[C@@H](c1ncncc1F)[C@](O)(Cn1cncn1)c1ccc(F)cc1F [Voriconazole] (stock concentration (mM, diluted 1:100): 9.9)",-0.46 (inactive),0.14 (inactive),20.3 (active),43.3 (active)
"OCCN1C[C@H](O)[C@@H](O)[C@H](O)[C@H]1CO [Miglitol] (stock concentration (mM, diluted 1:100): 10)",1.46 (inactive),-0.62 (inactive),-2.16,-1.34 (inactive)

Compound,CDA2-GFP sporulation assay sensitivity score [1],HIS4 meiotic recombination assay sensitivity score [2],growth sensitivity score [3],growth sensitivity score [4]
"OC[C@H]1O[C@@H](Oc2cc(O)cc(/C=C/c3ccc(O)cc3)c2)[C@H](O)[C@@H](O)[C@@H]1O [Piceid] (stock concentration (mM, diluted 1:100): 10)",0.56 (inactive),-1.14 (inactive),0.32 (inactive),-0.24 (inactive)
"CN1CCCC(n2nc(Cc3ccc(Cl)cc3)c3ccccc3c2=O)CC1 (stereo unspecified) [Azelastine hydrochloride] (stock concentration (mM, diluted 1:100): 9.1)",0.63 (inactive),10.7 (active),11 (active),0.19 (inactive)
"CCOC(=O)N1CCC(=C2c3ccc(Cl)cc3CCc3cccnc32)CC1 [Loratadine] (stock concentration (mM, diluted 1:100): 10)",3.83 (inactive),-1.19 (inactive),,335 (active)
"COc1ccc(CN2CCN(C(c3ccc(F)cc3)c3ccc(F)cc3)CC2)c(OC)c1OC [Lomerizine dihydrochloride] (stock concentration (mM, diluted 1:100): 8.7)",13.1 (active),-0.52 (inactive),,2.29 (active)
"CCOc1cc(N)c(Cl)cc1C(=O)NCC1CN(Cc2ccc(F)cc2)CCO1 (stereo unspecified) [Mosapride citrate] (stock concentration (mM, diluted 1:100): 6.9)",1.67 (inactive),-0.43 (inactive),17.2 (active),3.25 (active)
"OCc1cccnc1 [3-Pyridinemethanol] (stock concentration (mM, diluted 1:100): 10)",2.69 (inactive),0.73 (inactive),0.78 (inactive),-1.12 (inactive)
"Cc1ncc([N+](=O)[O-])n1CCO [Metronidazole] (stock concentration (mM, diluted 1:100): 10)",0.28 (inactive),0.15 (inactive),-0.99 (inactive),-0.2 (inactive)
"COCCOC(=O)C1=C(C)NC(C)=C(C(=O)OC(C)C)C1c1cccc([N+](=O)[O-])c1 (stereo unspecified) [Nimodipine] (stock concentration (mM, diluted 1:100): 10)",0.44 (inactive),4.27 (inactive),260 (active),0.46 (inactive)
"CN1CCc2cc(Cl)c(O)cc2[C@@H](c2ccccc2)C1 (stock concentration (mM, diluted 1:100): 9.9)",15.9 (active),3.2 (inactive),0.38 (inactive),-0.55 (inactive)
"Cc1cc2c(s1)Nc1ccccc1N=C2N1CCN(C)CC1 [Olanzapine] (stock concentration (mM, diluted 1:100): 9.9)",2.56 (inactive),1.61 (inactive),-0.74 (inactive),-0.76 (inactive)
"CC(=O)OCC(CCn1cnc2cnc(N)nc21)COC(C)=O [Famciclovir] (stock concentration (mM, diluted 1:100): 10)",0.31 (inactive),-0.43 (inactive),-0.2 (inactive),-1.36 (inactive)
"C=C1/C(=C\C=C2/CCC[C@]3(C)[C@@H]([C@H](C)/C=C/[C@@H](O)C4CC4)CC[C@@H]23)C[C@@H](O)C[C@@H]1O [Calcipotriol] (stock concentration (mM, diluted 1:100): 10.1)",,2.61 (inactive),,-0.31 (inactive)
"Cc1ccsc1C(=CCCN1CCC[C@@H](C(=O)O)C1)c1sccc1C [Tiagabine hydrochloride] (stock concentration (mM, diluted 1:100): 9.1)",2.44 (inactive),,0.07 (inactive),0.29 (inactive)
"CCc1oc2ccccc2c1C(=O)c1cc(Br)c(O)c(Br)c1 [Benzbromarone] (stock concentration (mM, diluted 1:100): 10)",13.7 (active),-1.58 (inactive),,72.3 (active)
"Cc1cccc(CCN2CCC(C(=O)c3ccc(NS(C)(=O)=O)cc3)CC2)n1 (stock concentration (mM, diluted 1:100): 9.9)",-0.99 (inactive),-3.32 (inactive),,-0.44 (inactive)
"CC(=O)NC[C@H]1CN(c2ccc(N3CCOCC3)c(F)c2)C(=O)O1 [Linezolide] (stock concentration (mM, diluted 1:100): 10)",0.79 (inactive),,2.05 (active),-1.67 (inactive)
